Bioassay records deposited in PubChem BioAssay by several laboratories.
HIF act: HIF pathway transcriptional activators, primary screen, cell-based, U2OS HRE-luciferase, luminescence; U2OS HRE-luciferase reporter; normalized: DMSO 0%, desferrioxamine 100%; activation, % at 7.5 µM (by protocol); hit rate 0.32% among 300,000; AID 1910, 2009;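 active = mean activation of at least 10% of the iron chelator positive control signal, with at least half of replicates also reaching 10%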
HSF1 activator: HSF-1 activators, primary screen, NIH3T3-HGL cells, MG132 stress, luminescence, single point. NIH3T3-HGL HSF-1 luciferase reporter, 8 h; 100% = twice DMSO control signal. activation, % at 9 µM. hit rate 1.7% among 300,000;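 active = mean replicate activation of at least 50% with a set share of replicates each reaching 50%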;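 also: 0% = median of the neutral control wells and 100% = twice that signal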
ARNT TACC3 PPI: disruptors of ARNT/TACC3 protein interaction, primary screen, biochemical, AlphaScreen, single concentration; Transforming acidic coiled-coil-containing protein 3 (Homo sapiens), Q9Y6A5; AlphaScreen His-ARNT PAS-B/GST-TACC3 binding, luminescence; TACC3 fragment carries E629A point mutation; inhibition, % at 9.99 µM; hit rate 0.66% among 390,000;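 active = mean inhibition of replicates at least 50% and at least half of replicates each reaching 50%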;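 also: 0% = complete ARNT plus TACC3 wells and 100% = ARNT alone without TACC3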
HSF1 inh: HSF1 inhibitors in luciferase reporter cells, primary screen, cell-based, NIH3T3, luminescence; NIH3T3-HGL HSE-luciferase, MG132-induced, luminescence 8 h; active compounds read low; activity change, negative = inhibition, % at 7.5 µM (by protocol); hit rate 0.77% among 300,000;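 active = more than half of replicate wells show activity change below -50%, luminescence cut by over half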;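 also: luciferase reports HSF-1 transcriptional activity via heat shock element; 0% = median of DMSO wells and -100% = zero luminescence signal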
HSP90 refold inh: HSP90 inhibitors, primary screen, cell lysate, luminescence; Heat shock protein HSP 90 (rabbit reticulocyte lysate; luciferase refolding); Rabbit reticulocyte lysate, luciferase refolding luminescence, 3 h; inhibition, % at 5.6 µM; hit rate 0.91% among 290,000; AID 1789, 2009;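 active = inhibition above the screen-wide mean plus 3 SD, computed separately per campaign, cut at about 16% in these data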;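 also: 0% = DMSO wells and 100% = 60 µM geldanamycin wells; inhibitors lower the luminescence because luciferase stays unfolded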
Numbers without * were called inactive; ? = inconclusive; nt = not tested or not shown. Most compounds without a hit are left out; they make up all but 3.1% or so of the library.

SMILES	HIF act	HSF1 activator	ARNT TACC3 PPI	HSF1 inh	HSP90 refold inh
N/C(=N\OC(=O)c1ccc(Cl)cc1Cl)c1ccccc1	-1.0	-58.5	-7.3	?	16.0
CC(C)(C)S(=O)(=O)c1cnc(-c2ccccn2)nc1N	0.9	1.2	58.7*	2.5	1.8
C[C@@H]1CN([C@@H](C)CO)C(=O)c2cccc(NS(=O)(=O)c3cn(C)cn3)c2O[C@@H]1CN(C)CC1CC1	nt	nt	-0.4	nt	nt
O=C(CNC(=O)C1CCCCC1)NC1=NCCS1	1.4	-90.3	-60.2	-88.3*	-1.4
Cc1ccc(/C=N/NC(=S)NC(C)C)o1	2.2	47.8	5.2	28.5	-5.7
C[C@H](CO)N1C[C@H](C)[C@H](CN(C)C(=O)c2ccccn2)Oc2ncc(C#Cc3ccccn3)cc2C1=O	nt	nt	-0.2	nt	nt
c1ccc2c(c1)OCC(c1csc3ncnc(N4CCOCC4)c13)O2 (configuration not stated)	0.5	-65.5	-8.7	-56.6*	0.0
OCc1ccc(O)c2ncccc12	1.6	-58.2	70.7*	-53.7*	-2.8
CCCC(=O)Nc1ccc2c(c1)OC[C@@H](C)N(Cc1nccs1)C[C@@H](C)[C@H](OC)CN(C)C2=O	nt	nt	-8.0	nt	nt
CN(C1=C(N2CCCCC2)C(=O)c2ccccc2C1=O)c1ccccc1	-0.6	15.1	47.4*	7.0	0.3
O=C(Cc1nc2ccccc2[nH]1)c1ccc(Br)cc1	3.4	101.3*	2.0	49.1	4.3
CN(C)c1cccc(C(=O)OCCNC(=O)c2cccc(S(=O)(=O)N3CCOCC3)c2)c1	0.0	58.8*	-3.0	28.0	-7.0
Oc1ccc(CNc2ccccc2F)c2cccnc12	-0.4	-27.5	48.8*	-33.1	-3.4
O=C(CSc1nc2ncccc2[nH]1)c1cccc([N+](=O)[O-])c1	0.4	65.9*	-2.1	27.8	1.5
CCCC#Cc1ccc2c(c1)[C@H]1[C@H](CCN1S(=O)(=O)c1ccc(C)cc1)[C@H](CO)N2C	nt	nt	6.3	nt	nt
COc1cc(/C=N/Nc2ccccc2)ccc1OC(=O)c1cccs1	nt	nt	nt	nt	-2.3
CO[C@@H]1CN(C)C(=O)c2cc(NC(=O)Nc3ccccc3Cl)ccc2OC[C@@H](C)N(Cc2ccccc2C(=O)O)C[C@H]1C	nt	nt	-2.7	nt	nt
C[C@@H]1CN([C@@H](C)CO)C(=O)Cc2cc(NS(=O)(=O)c3ccccc3)ccc2O[C@H]1CN(C)S(=O)(=O)c1ccc(Cl)cc1	nt	nt	1.0	nt	nt
O=C(c1cc(-c2cccc(Cl)c2)on1)N1CCOCC1	1.6	29.3	-14.8	14.6	0.3
COc1cccc(/C=N/NC(=O)c2ccoc2C)c1O	24.8*	34.6	24.5	10.1	6.8
COC(=O)[C@@H]1[C@@H](CO)[C@@H]2Cn3c(cccc3=O)[C@@H]2N1CC1CCOCC1	nt	nt	39.7	nt	nt
C[C@@H]1CCCCO[C@@H](CN(C)CC2CC2)[C@H](C)CN([C@H](C)CO)C(=O)c2cc(NS(C)(=O)=O)ccc2O1	nt	nt	19.4	nt	nt
CCC1CCc2sc(C(=O)NNC(=O)c3ccncc3)cc2C1 (configuration not stated)	-0.1	-23.8	-1.8	-2.7	nt
CC(=O)N1c2ccc(S(=O)(=O)NCCc3ccccc3)cc2CC1C (configuration not stated)	18.0*	13.5	-1.2	4.2	-4.1
Clc1cccc(Cl)c1CSc1nnc2ccccn12	0.7	22.2	-6.0	18.7	3.8
SMILES	HIF act	HSF1 activator	ARNT TACC3 PPI	HSF1 inh	HSP90 refold inh
O=C(O)COc1ccccc1/C=N/NC(=O)CSc1nc2ccccc2s1	0.0	-19.0	nt	4.1	7.5
CCN1CCN(C(=O)c2ccc3c(Cl)c4c(nc3c2)CCCC4)CC1	nt	114.3*	-6.1	72.1	8.9
O=C(CC(Nc1ccc(F)cc1)C(=O)O)c1ccccc1 (configuration not stated)	3.3	56.4*	1.3	34.2	-0.8
Cc1ccsc1/C=C1/SC(N2CC(C)OC(C)C2)=NC1=O (configuration not stated)	0.3	51.5*	27.2	24.7	-1.4
CC1C(=O)NN=C1C(=O)N/N=C\C(Br)=C\c1ccccc1 (configuration not stated)	1.8	213.4*	nt	153.2	-4.3
CC(C)CC(NC(=O)c1ccccc1NC(=O)c1ccccc1)C(=O)O (configuration not stated)	369.3*	3.7	nt	-0.7	2.1
COc1ccc(-c2cnc3c(c2)C(=O)N([C@@H](C)CO)C[C@@H](C)[C@H](CN(C)Cc2cccnc2)O3)cc1	nt	nt	-4.1	nt	nt
CCc1nc(SCC(=O)Nc2nc3c(s2)CCCC3)c2ccccc2n1	0.4	-0.3	-9.6	0.5	10.6
COc1cccc(NC(=O)N2CC[C@@H]3[C@@H](CO)N(C)c4ccc(-c5ccccc5)cc4[C@@H]32)c1	nt	nt	-1.0	nt	nt
Cc1noc(C)c1S(=O)(=O)N(C)C[C@H]1OCCCC[C@H](C)Oc2ccc(NC(=O)Nc3ccc4c(c3)OCO4)cc2C(=O)N([C@@H](C)CO)C[C@@H]1C	nt	nt	31.9	nt	nt
CCCc1cc(=O)oc2cc(C)cc(OCC(=O)NCCCn3ccnc3)c12	0.5	-80.7	0.3	-75.6*	-3.3
COc1cccc(-c2nc(CS(=O)(=O)CC(=O)Nc3c(C)cccc3C)c(C)o2)c1	-0.2	-15.0	-4.2	0.2	71.7*
CCCNC(=O)C[C@H]1C[C@@H]2c3cc(NC(=O)Nc4ccc(F)cc4)ccc3O[C@@H]2[C@@H](CO)O1	nt	nt	0.4	nt	nt
CCN1[C@H](C(=O)NCCc2cn(C)cn2)[C@@H](CO)[C@@H]2Cn3c(ccc(-c4ccncc4)c3=O)[C@@H]21	nt	nt	0.5	nt	nt
COc1cccc(/C=N/Nc2ncnc(Cl)c2N)c1O	-1.7	18.1	59.0*	-3.8	2.3
Fc1ccc(Nc2c(-c3ccco3)nc3ccccn23)cc1	-0.1	61.9*	-24.6	32.5	-10.1
CCC1CCCCN1S(=O)(=O)c1ccc(NC(=O)c2cccs2)cc1 (configuration not stated)	-0.5	-1.7	0.0	-3.1	1.1
CO[C@@H]1CN(C)C(=O)c2ccc(NC(=O)C3CCCC3)cc2OC[C@H](C)N(C)C[C@H]1C	nt	nt	-10.4	nt	nt
CC1(C)CC(=O)c2c(O)cc(OCc3ccc(Br)cc3)cc2O1	3.0	-8.6	-21.9	-8.1	5.4
CC(=NNC(=S)N1CC2CCC(CC2)C1)c1cnccn1	nt	-44.0	51.3*	-44.0	nt
Oc1ccc(COCc2ccccc2)c2cccnc12	6.4	-17.6	79.6*	-8.0	0.8
Nc1ccc(C(=O)Nc2ccccc2C(=O)O)cc1	0.8	8.4	12.1	-9.1	3.5
Cc1ccc(N2CC(=O)N(NC(=O)Nc3ccc(Cl)c(Cl)c3)CC2=O)cc1	0.1	1.5	-1.0	1.5	5.6
O=C1CCc2cc(NS(=O)(=O)c3ccc(F)cc3)cc3c2N1CC3	-1.1	20.2	6.8	8.2	nt
